# Reference: PubChem BioAssay (NCI)
# This is part of a sample that, as a whole, favours compounds with a hit. Of some 83,000 tested, about 20% had one in any assay.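 Cell lines were cultured in 96-well plates, exposed to a single compound concentration, and assessed for percent growth 48 hours later.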 Values without a mark were called inactive. The source made the active and inactive calls. The calls were made as follows: active = growth percent below 10; inactive = the rest.
# Columns and labels:
# Assay in all cases: NCI-60 one-dose screen, 48 h (100 = growth as untreated, 0 = no growth, -100 = all killed)
# Conditions in all cases: 10 µM unless noted
# SR leukemia = test system: SR leukemia
# RPMI-8226 leukemia = test system: RPMI-8226 leukemia
# OVCAR-8 ovarian = test system: OVCAR-8 ovarian
# OVCAR-5 ovarian = test system: OVCAR-5 ovarian
# OVCAR-4 ovarian = test system: OVCAR-4 ovarian
# SK-OV-3 ovarian = test system: SK-OV-3 ovarian
# IGROV1 ovarian = test system: IGROV1 ovarian
# OVCAR-3 ovarian = test system: OVCAR-3 ovarian
# HS 578T breast = test system: HS 578T breast
# NCI/ADR-RES ovarian = test system: NCI/ADR-RES ovarian
# T-47D breast = test system: T-47D breast
# BT-549 breast = test system: BT-549 breast
# MDA-MB-435 melanoma = test system: MDA-MB-435 melanoma
# SW-620 colon = test system: SW-620 colon
# MCF7 breast = test system: MCF7 breast
# HCT-116 colon = test system: HCT-116 colon
# HCC-2998 colon = test system: HCC-2998 colon
# KM12 colon = test system: KM12 colon
Structure (SMILES),growth (SR leukemia),growth (RPMI-8226 leukemia),growth (OVCAR-8 ovarian),growth (OVCAR-5 ovarian),growth (OVCAR-4 ovarian),growth (SK-OV-3 ovarian),growth (IGROV1 ovarian),growth (OVCAR-3 ovarian),growth (HS 578T breast),growth (NCI/ADR-RES ovarian),growth (T-47D breast),growth (BT-549 breast),growth (MDA-MB-435 melanoma),growth (SW-620 colon),growth (MCF7 breast),growth (HCT-116 colon),growth (HCC-2998 colon),growth (KM12 colon)
O=C(NNc1nc2cc(F)c(F)cc2n2c(CN3CC4CNCC4C3)ccc12)c1cnccn1 (stereo not drawn),12%,20.4%,13.8%,42.7%,22.8%,13.3%,14.5%,35.9%,72.7%,56.7%,20.8%,28.7%,25.3%,23.7%,10.9%,14.8%,31.7%,15.4%
CCOC(=O)C(=O)CC(=O)N1C(=S)NC(=O)C1CC(C)C (stereo not drawn),112%,107%,101%,98.5%,102%,122%,97.5%,112%,111%,95.3%,109%,87.5%,99.9%,106%,95.8%,95.4%,97.8%,98.8%
COc1ccc(-n2c(/C=C3\C(=O)Nc4ccccc43)ccc2CO)cc1,105%,94.6%,102%,107%,92.6%,105%,98.5%,114%,106%,102%,88.8%,100%,94.8%,98.6%,93.3%,95.6%,113%,19.3%
O=C(CSc1nnc(-c2ccc3nc(-c4ccccc4)[nH]c3c2)o1)Nc1ccc(C(=O)/C=C/c2ccccc2)cc1,111%,94.3%,100%,118%,100%,109%,95.8%,116%,103%,105%,98.6%,96.8%,101%,116%,87.6%,97%,106%,110%
COC(=O)c1ccc(NC2=C/C(=N/S(=O)(=O)c3ccc(C(=O)O)cc3)c3ccccc3C2=O)cc1,0.0887% (active),2.88% (active),9.15% (active),18.8%,-56.5% (active),106%,11.3%,-28.6% (active),-13.6% (active),4.23% (active),4.9% (active),84.2%,-93.1% (active),-30% (active),-58.2% (active),5.32% (active),105%,51.1%
COc1cc(/C=C2\C(=O)Nc3ccccc32)ccc1OCc1ccc(F)cc1,90.1%,107%,102%,107%,103%,114%,101%,117%,115%,102%,107%,116%,103%,106%,87.8%,107%,119%,101%
CNC(=O)c1c(NC(=O)c2ccccc2C(F)(F)F)sc2c1CCC(=O)C2,29%,-0.77% (active),24.6%,23.2%,16.2%,95.7%,36.6%,11.2%,40%,28.1%,9.8% (active),27.2%,37.5%,21%,13.9%,8.16% (active),62%,18.5%
Cc1ccc(-c2nn(-c3ccccc3)cc2/C=C/C(=O)c2ccc(NC(=O)CCCCCCC(=O)NO)cc2)cc1,85.4%,70.5%,62.5%,79.2%,79.8%,70.7%,69.1%,75.9%,47.1%,70.4%,58.5%,108%,67.9%,75.1%,71.4%,33.6%,83.1%,78.2%
O=C1CCCC2=C1C(c1c[nH]c3ccc(Br)cc13)Cc1cc(Br)ccc1N2 (stereo not drawn),33.3%,25.1%,55.3%,66.2%,101%,44.7%,24.1%,27.2%,20.2%,21.4%,20.7%,39.4%,-10.2% (active),22.7%,23.4%,19.3%,68.2%,21.7%
COc1ccc(C(=O)c2c(N)c(C#N)cn2-c2ccccc2OC)cc1,16.1%,35.9%,55.9%,76.7%,63.3%,45.6%,33.1%,14.6%,13%,13.5%,32.1%,64.5%,-27.8% (active),20.3%,13.9%,22.2%,48%,27.5%
Cc1nn(-c2ccccc2)c2ncnc(N/N=C/c3cccc(O)c3)c12,30.8%,22.7%,59.2%,77.1%,30.2%,88.4%,54.9%,41.5%,56.9%,23.3%,17.8%,46.8%,3.94% (active),34%,17.8%,24%,72.6%,29.3%
